# Pol kappa inh – DNA polymerase kappa (human) inhibition. actives 0.53% (n = 400,000). purified Pol kappa, fluorescent DNA synthesis assay, 10 min. Potency, µM (top dose mostly 107 µM), without a hit: at the top dose activity, negative = inhibition, most hits filed as inhibitors. Q9UBT6; note: % is set by controls: 0 for no effect and ±100 for the full control effect
#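 Here, compound and 10 nM enzyme are combined for 15 min at room temperature; adding 50 nM substrate (final) starts DNA synthesis, tracked by fluorescence at 0 and 10 min against buffer-only wells.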
# WRN helicase inh-1 – blocks human WRN helicase; WRN helicase unwinding, fluorescent forked duplex, kinetic; Potency, µM (doses to about 114 µM), for inactives: top-dose activity change, negative = inhibition, usual class: inhibitors; actives 0.46% (n = 360,000); note: % is set by controls: 0 for no effect and ±100 for the full control effect; nearly all actives have a fitted effect of over 55% in size
#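 Kinetic red-fluorescence monitoring (525/598 nm) tracks WRN helicase activity after 100 nM fluorophore-quencher forked duplex and 2 mM ATP are added to 20 nM enzyme pretreated 15 min at room temperature with compound.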
# POLH inh – DNA polymerase eta (human) inhibition | Potency, µM (titrated, usually from 114 µM), without a hit: top-dose activity change, negative = inhibition, usual class: inhibitors | AID 588591 | actives 1.2% (n = 390,000) | recombinant Pol eta, fluorescent DNA replication assay; note: % is set by controls: 0 for no effect and ±100 for the full control effect
#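 Pol eta (10 nM) was preincubated with compounds for 15 min at room temperature, after which fluorescent replication substrate (50 nM final) was added to start the reaction. Fluorescence was read kinetically at 0 and 10 min.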
# Pol iota inh – inhibitors of human DNA polymerase iota | AID 588590 | Potency, µM (doses to about 115 µM), without a hit: top-dose activity, negative = inhibition, usual class: inhibitors | Pol iota fluorescent replication assay, 10 min | actives 1% (n = 390,000)
#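 Fluorescent replication assay read twice, at 0 min and 10 min after adding 50 nM (final) substrate. Enzyme (10 nM) and compounds were first incubated 15 min at room temperature; enzyme-free buffer wells were negative controls.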
# Pol beta inh – blocks human DNA polymerase beta activity | Pol beta primer extension/strand displacement, fluorescence kinetic | Potency, µM (doses to about 114 µM), for the others: at the highest dose activity change, negative = inhibition, hits mostly inhibitors | actives 1.3% (n = 340,000) | AID 485314; note: % is set by controls: 0 for no effect and ±100 for the full control effect
#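 Preincubation: enzyme (10 nM) with compound, 15 min, RT. Reaction: substrate added to 50 nM final. Reads: 0 and 10 min. Analysis: normalized, Hill fit.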
# WRN helicase inh-2 – confirmation of human WRN helicase inhibitors; actives 63% (n = 610); shares compounds with WRN helicase inh-1; AID 720497; WRN helicase DNA unwinding, fluorescence kinetic; Potency, µM (highest dose often 57.1 µM), inactives show at the highest dose activity, negative = inhibition, hits mostly inhibitors; note: nearly all actives have a fitted effect of over 65% in size
# TO displacement – binds DNA, flagged in WRN inhibitor counterscreen | shares compounds with WRN helicase inh-1 | thiazole orange DNA binding displacement, fluorescence | Potency, µM (top dose mostly 57.1 µM), for inactives: at the highest dose activity change, negative = inhibition, actives largely listed as inhibitors | actives 10% (n = 610) | AID 720499;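 note: drop in dye fluorescence marks compound binding to DNA; % is set by controls: 0 for no effect and ±100 for the full control effect; nearly all actives have a fitted effect of over 60% in size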
# BLM helicase inh – blocks human BLM helicase in WRN counterscreen; shares compounds with WRN helicase inh-1; Recombinant BLM helicase DNA unwinding, red fluorescence; Potency, µM (series often up to 57.1 µM), for inactives: at the highest dose activity change, negative = inhibition, most hits filed as inhibitors; actives 60% (n = 610); AID 720503; note: nearly all actives have a fitted effect of over 60% in size
# Target sequence (P54132 whole entry, looked up): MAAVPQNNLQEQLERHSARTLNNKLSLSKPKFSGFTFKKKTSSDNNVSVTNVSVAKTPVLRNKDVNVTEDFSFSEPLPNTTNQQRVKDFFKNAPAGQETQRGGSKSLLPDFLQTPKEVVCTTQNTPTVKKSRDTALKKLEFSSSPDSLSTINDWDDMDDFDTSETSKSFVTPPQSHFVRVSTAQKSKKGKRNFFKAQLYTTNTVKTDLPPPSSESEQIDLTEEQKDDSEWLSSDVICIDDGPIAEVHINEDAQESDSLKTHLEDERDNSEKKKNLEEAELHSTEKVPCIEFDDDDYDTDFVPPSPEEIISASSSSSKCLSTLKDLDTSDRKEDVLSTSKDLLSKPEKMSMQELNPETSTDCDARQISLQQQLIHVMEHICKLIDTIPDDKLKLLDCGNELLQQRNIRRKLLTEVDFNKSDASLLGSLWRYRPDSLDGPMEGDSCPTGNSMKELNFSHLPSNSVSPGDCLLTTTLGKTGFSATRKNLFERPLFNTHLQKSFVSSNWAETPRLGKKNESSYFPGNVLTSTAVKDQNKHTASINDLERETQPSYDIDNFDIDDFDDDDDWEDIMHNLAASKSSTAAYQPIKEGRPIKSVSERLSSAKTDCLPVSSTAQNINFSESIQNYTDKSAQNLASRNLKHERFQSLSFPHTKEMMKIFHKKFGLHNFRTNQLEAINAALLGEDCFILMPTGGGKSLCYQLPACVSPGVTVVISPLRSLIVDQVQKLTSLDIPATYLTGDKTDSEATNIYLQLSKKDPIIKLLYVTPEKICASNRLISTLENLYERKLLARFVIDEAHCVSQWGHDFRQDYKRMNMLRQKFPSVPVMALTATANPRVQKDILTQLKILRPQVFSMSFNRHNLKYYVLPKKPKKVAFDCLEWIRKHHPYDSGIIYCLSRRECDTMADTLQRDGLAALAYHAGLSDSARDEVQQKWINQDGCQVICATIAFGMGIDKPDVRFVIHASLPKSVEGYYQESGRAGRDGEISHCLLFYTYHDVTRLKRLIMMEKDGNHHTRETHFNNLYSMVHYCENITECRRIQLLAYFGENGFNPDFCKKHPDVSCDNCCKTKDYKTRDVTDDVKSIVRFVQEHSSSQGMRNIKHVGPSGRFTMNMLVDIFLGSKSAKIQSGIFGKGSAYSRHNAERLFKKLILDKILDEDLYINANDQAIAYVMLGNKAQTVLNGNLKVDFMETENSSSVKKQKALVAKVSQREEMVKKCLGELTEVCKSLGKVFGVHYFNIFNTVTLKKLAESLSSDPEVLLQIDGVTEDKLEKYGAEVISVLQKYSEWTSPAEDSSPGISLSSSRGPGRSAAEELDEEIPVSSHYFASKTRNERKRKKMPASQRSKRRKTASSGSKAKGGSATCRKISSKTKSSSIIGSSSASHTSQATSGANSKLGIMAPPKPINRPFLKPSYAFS
# The depositor's hits bear a star; ? = inconclusive; nt = not tested or not shown; [ ] = dose if it differs, or a comment. The list is not random: actives were taken first. Their share in the collection is about 2.3%. Calls come from the whole dose curve; as a rule, active = well fitted curve in the direction sought with a large enough effect; inconclusive = small, poorly fitted or top-dose-only effect, or another doubt; inactive = no such curve, though single readings can be large; an effect the other way counts as inactive or inconclusive. Potency is the fitted concentration of half-maximal effect.
SMILES,Pol kappa inh,WRN helicase inh-1,POLH inh,Pol iota inh,Pol beta inh,WRN helicase inh-2,TO displacement,BLM helicase inh
CCCN1CNc2c(c(=O)[nH]c(=S)n2CCc2ccc(OC)cc2)C1,-1%,nt,nt,13%,nt,nt,nt,nt
Cc1ccc(CNC(=O)Cc2ccc(-n3cccc3)cc2)cc1,-2%,-7%,?,-13%,?,nt,nt,nt
COc1ccc(/C=C2\CCCC3C2=NN(C(=O)CSc2ncn[nH]2)C3c2ccc(OC)cc2)cc1 (centres undefined),-12%,-6%,-17%,88%,-3%,nt,nt,nt
COc1ccc(-n2nc3cc(C)c(N)c(Br)c3n2)cc1,-13%,45µM*,-21%,25µM*,18%,-5%,-20%,-9%
O=C(N/N=C/c1ccoc1)c1ccc(Cl)cc1,2%,0%,-2%,?,-6%,nt,nt,nt
COc1ccc(-c2nc3ccccc3o2)cc1NC(=O)COc1ccc(C)cc1,-43%,nt,nt,-5%,nt,nt,nt,nt
Cc1ccc(S(=O)(=O)/N=C2/NC(=O)/C(=C/c3cccnc3)S2)cc1,-8%,?,?,?,?,nt,nt,nt
Cc1cc(C(=O)CSc2nnc(-c3cccs3)n2Cc2ccccc2)c(C)n1C,3%,2%,2%,43%,-18%,nt,nt,nt
CCN1/C(=C/c2ccc3cc(C)ccc3[n+]2C)Sc2ccc3sccc3c21,-33%,89µM*,?,?,-1%,0.34µM*,0.22µM*,0.68µM*
COC1=C(OC)C(=O)C(Sc2ccc3ccccc3c2)=CC1=O,-8%,20µM*,-20%,?,nt,9%,-8%,-6%
Cc1cccc(NC(=O)CN2C(=O)S/C(=C\C(=O)Nc3ccc(Cl)cc3)C2=O)c1,-20%,-11%,-21%,-13%,-15%,nt,nt,nt
O=C(CSc1nnc(-c2cnccn2)n1Cc1ccco1)c1ccc(Cl)cc1,-8%,?,-4%,?,0%,-13%,-17%,-23%
Brc1cc(Br)c[n+](CCc2ccccc2)c1,-4%,nt,nt,-1%,nt,nt,nt,nt
O=C1ON=C(c2ccc([N+](=O)[O-])cc2)/C1=C/c1ccccc1O,-1%,?,?,?,5%,-29%,-7%,-28%
O=C1Nc2ccc3sc4ccccc4c3c2C1=O,-30%,?,?,22µM*,5.6µM*,?,24µM*,7.6µM*
Cc1cc(N(C)C)ccc1[N+](=O)[O-],1%,4%,-17%,-14%,15%,nt,nt,nt
O=C1C[C@H]2C=CCc3cccc(c32)CN1Cc1ccc(Cl)cc1,-13%,nt,nt,9%,nt,nt,nt,nt
Cc1cc(CC(=O)O)c(C)n1-c1ccc(Cl)cc1,-7%[19.4 µM],nt,nt,nt,nt,nt,nt,nt

# Compound activity (PubChem)
